High-throughput results (PubChem BioAssay)
In the library only some 2.9% were active in any assay of this set; here they are far more common.
Pol eta inh = inhibitors of human DNA polymerase eta; AID 588591; Q9Y253; Potency, µM (highest dose often 114 µM), hits mostly inhibitors; actives 1.2% (n = 390,000); recombinant Pol eta, fluorescent DNA replication assay
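Fluorescent replication assay: 50 nM final substrate added after a 15 min room-temperature compound preincubation with 10 nM enzyme. Signal taken at 0 min and again at 10 min.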
Pol kappa inh = DNA polymerase kappa (human) inhibition; Q9UBT6; purified Pol kappa, fluorescent DNA synthesis assay, 10 min; Potency, µM (series often up to 107 µM), actives largely listed as inhibitors; actives 0.53% (n = 400,000); AID 588579
Target sequence (Q9UBT6 whole entry, looked up): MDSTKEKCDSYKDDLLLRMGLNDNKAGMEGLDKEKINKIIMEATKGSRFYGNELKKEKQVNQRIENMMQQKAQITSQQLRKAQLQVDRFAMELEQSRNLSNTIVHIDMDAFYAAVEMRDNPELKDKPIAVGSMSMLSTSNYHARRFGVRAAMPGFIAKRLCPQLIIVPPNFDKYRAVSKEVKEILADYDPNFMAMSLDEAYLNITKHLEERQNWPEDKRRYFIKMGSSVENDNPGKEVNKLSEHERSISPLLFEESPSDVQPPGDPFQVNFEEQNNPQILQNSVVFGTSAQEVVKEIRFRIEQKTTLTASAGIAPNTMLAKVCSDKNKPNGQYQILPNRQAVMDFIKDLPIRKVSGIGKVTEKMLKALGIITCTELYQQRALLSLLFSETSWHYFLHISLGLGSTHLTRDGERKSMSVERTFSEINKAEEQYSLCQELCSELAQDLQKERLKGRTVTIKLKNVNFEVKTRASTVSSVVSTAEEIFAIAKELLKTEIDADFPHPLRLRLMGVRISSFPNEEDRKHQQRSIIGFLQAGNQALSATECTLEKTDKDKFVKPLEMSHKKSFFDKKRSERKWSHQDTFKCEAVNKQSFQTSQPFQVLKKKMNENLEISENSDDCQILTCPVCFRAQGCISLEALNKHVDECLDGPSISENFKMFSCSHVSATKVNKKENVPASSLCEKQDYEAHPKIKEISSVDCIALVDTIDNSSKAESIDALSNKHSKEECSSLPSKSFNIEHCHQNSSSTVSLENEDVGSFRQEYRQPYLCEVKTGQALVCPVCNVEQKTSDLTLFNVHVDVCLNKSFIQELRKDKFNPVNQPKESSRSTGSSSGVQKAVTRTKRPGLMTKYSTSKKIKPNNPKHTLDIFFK
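Pol kappa 10 nM + cpd, 15 min RT; start w/ substrate 50 nM final; fluorescence kinetic read, 0 and 10 min. Neg ctrl: buffer, no enzyme.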
PI5P4Ka inh = inhibitors of human PI5P4K alpha; max response, %; PI5P4Kalpha enzyme, ADP-Glo luminescence, 60 min; hits give low values; AID 652105; actives 1.2% (n = 330,000); active = max response of -50% or lower; inconclusive = between -30% and -50%; inactive = -30% or higher; note: value at the top dose of about 77 µM
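Enzyme plus substrate dispensed, test compounds pinned in, then ATP (5 microM final) added. After 60 min at RT, ADP-Glo reagent 1 for 45 min and reagent 2 for 30 min preceded luminescence imaging.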
Pol beta inh = inhibitors of human DNA polymerase beta. P06746. Potency, µM (series often up to 114 µM), actives largely listed as inhibitors. AID 485314. actives 1.3% (n = 340,000). Pol beta primer extension/strand displacement, fluorescence kinetic
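Values derive from four-parameter Hill fits of normalized kinetic data: reads at 0 and 10 min following addition of 50 nM substrate to 10 nM Pol beta preincubated 15 min with compound.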
12-LOX inh = inhibitors of human 12S-lipoxygenase ALOX12 | Potency, µM (doses to about 108 µM), hits mostly inhibitors | actives 1.1% (n = 580,000) | purified 12hLO, xylenol orange hydroperoxide absorbance | P18054
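Purified human 12hLO (150 nM final) in 25 mM Hepes, 0.01% Triton X-100, pH 7.0 was preincubated 15 min at room temperature with compound. Then 40 uM arachidonic acid was added, 30 min. Hydroperoxide was read by Fe-XO absorbance ratio 573/405 nm.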
POLI inh = inhibitors of human DNA polymerase iota; Pol iota fluorescent replication assay, 10 min; Q9UNA4; actives 1% (n = 390,000); Potency, µM (titrated, usually from 115 µM), usual class: inhibitors
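Pol iota at 10 nM preincubated 15 min with compounds at room temperature; reaction started with fluorescent substrate, 50 nM final. Fluorescence read kinetically at 0 and 10 min; buffer-only wells as negative control.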
PGK validate = TbPGK inhibition, hit validation. AID 686980. actives 79% (n = 500). TbPGK coupled GAPDH assay, Kinase-Glo luminescence. Potency, µM (top dose mostly 57.5 µM), usual class: inhibitors. shares compounds with Pol kappa inh; note: nearly all actives have a fitted effect of over 65% in size
Pol iota confirm = Inhibitors of human DNA polymerase iota, confirmation | shares compounds with Pol kappa inh | Pol iota primer extension, TAMRA/BHQ fluorescence | Potency, µM, usual class: inhibitors | actives 77% (n = 1,500) | AID 720496
Numbers stand for hits; n = inactive; u = inconclusive; x = no result given; [ ] = another dose, or the depositor's remark. Unless noted, calls come from the whole dose curve; as a rule, active = well fitted curve in the direction sought with a large enough effect; inconclusive = small, poorly fitted or top-dose-only effect, or another doubt; inactive = no such curve, though single readings can be large; an effect the other way counts as inactive or inconclusive.

SMILES | Pol eta inh | Pol kappa inh | PI5P4Ka inh | Pol beta inh | 12-LOX inh | POLI inh | PGK validate | Pol iota confirm
Cc1ccc(S(=O)(=O)N2CCc3ccccc3CC2)cc1 | n | n | n | x | n | n | x | x
CCn1nc(CC(=O)Nc2ccc(-n3cnnn3)c(C)c2)c2ccccc2c1=O | n | n | n | n | n | n | x | x
COc1ccc(-c2nc(-c3ccccn3)no2)cc1 | n | n | u | n | n | n | 5.8µM | x
Fc1cccc(CCN2CCNC[C@@H]2Cc2ccccc2)c1 | n | n | n | x | n | u | u | x
O=Cc1coc2ccc3ccccc3c2c1=O | n | n | -86 | u | n | n | u | x
Cc1ccc(NC(=O)CSc2nc3ccccc3c3nc(CCn4c(C)nc5ccccc54)nn23)cc1F | u | n | x | u | n | 79µM | x | u
O=C(/C=C/c1ccc(O)c(O)c1)OC1C(O)CC(OC(=O)/C=C/c2ccc(O)c(O)c2)(C(=O)O)CC1O (centres undefined) | u | u | n | 1.4µM | n | 5µM | x | 24
CCOC(=O)c1ccc(-c2ccc(/C=C/C(=O)c3cccc(N4CCOCC4)c3)o2)cc1 | x | x | x | x | n | x | x | x
CC1=CC2=NC(=O)/C(=C\c3ccc(-c4cccc(Cl)c4)o3)C(=N)N2O1 | 5.6µM | n | n | u | n | u | x | u
O=c1[nH]c(=O)n(C2CC(O)C(CO)O2)cc1F (centres undefined) | x | n | x | x | x | x | x | x
O=C(CCN1C(=O)/C(=C/c2ccc(Cl)cc2)SC1=S)Nc1cccc(C(=O)O)c1 | 89µM | n | n | n | n | n | x | u
O=C(CNC(=O)Cc1ccccc1)N=Nc1c(O)[nH]c2ccccc12 | n | n | n | n | n | n | x | x
Cc1noc(C)c1Cn1c(=O)c2c(ncn2C2CCCC2)n(Cc2ccccc2)c1=O | x | x | x | x | n | x | x | x
CC1=C/C(=C(/c2cc(C)c(O)c(Br)c2)c2ccccc2S(=O)(=O)O)C=C(Br)C1=O | 35µM | u | -65 | n | u | u | 18µM | x
Clc1ccccc1Nc1nnc(-c2ccncc2)s1 | n | n | u | n | n | n | 15µM | x
COc1ccccc1-c1nc(-c2ccccn2)no1 | n | n | u | n | n | n | 18µM | x
Cc1cncn1CCc1nc2c3ccccc3nc(SCC(=O)Nc3ccc(F)cc3)n2n1 | n | n | x | n | n | n | n | x
COc1ccc(-c2noc(-c3nc(-c4ccccn4)no3)n2)cc1 | x | x | x | x | n | x | x | x
COc1cccc(OCc2nnc(SCC(=O)NCc3ccco3)n2C)c1 | n | n | n | n | n | n | x | x
COc1ccc(C(=O)NNC(=O)CN2CCC(n3nnc4cc(C(F)(F)F)ccc43)CC2)cc1 | n | n | x | n | n | n | x | x
O=C1C(c2ccc(F)cc2)N(CCc2ccccc2Cl)C(=O)CN1C1CCCCC1 (centres undefined) | x | x | x | x | n | x | x | x
CCOc1ccc(/C=C2/SC(=S)N(CCC(=O)Nc3ccc(C(=O)O)cc3)C2=O)cc1 | 8.9µM | n | n | n | n | u | x | 21
CC1(C)CCC[C@@]2(C)C1CCC1(C)OC(=O)C[C@@H]12 (some centres undefined) | x | x | x | x | n | x | x | x
O=C1c2cccc3cc([N+](=O)[O-])cc(c23)C(=O)N1CCN1CCCC1 | n | 79µM | n | 14µM | n | 20µM | x | 19
CC(NC(=O)CSc1nnc(COc2ccc(Cl)cc2)n1C)c1ccc(F)cc1 (centres undefined) | x | x | x | x | n | x | x | x
SMILES | Pol eta inh | Pol kappa inh | PI5P4Ka inh | Pol beta inh | 12-LOX inh | POLI inh | PGK validate | Pol iota confirm
CCCCCCn1c(N(C)Cc2ccccc2)nc2c1c(=O)[nH]c(=O)n2C | x | x | x | x | n | x | x | x
COc1ccccc1C(=O)COC(=O)c1cc(=O)[nH]c2ccccc12 | n | n | n | x | n | n | x | x
Cc1cc(C)n2nc(SCC(=O)Nc3ccccc3)nc2n1 | n | n | n | n | n | u | x | x
CC(=O)Nc1sc2c(c1-c1nc3ccccc3s1)CCN(C(C)C)CC2 | x | x | x | x | x | x | x | 67
COc1ccc(C(=O)CC(=O)O)c2c1C=CC(C)(C)O2 | n | n | n | n | n | n | x | x
COc1ccc2[nH]c(C(=O)NCc3cccnc3)c(C)c2c1 | x | x | x | x | n | x | x | x
COc1ccc(Nc2nc3ccccc3nc2NS(=O)(=O)c2ccc(F)cc2)c(OC)c1 | x | x | x | x | n | x | x | x
Cc1cc2[nH]c3c(c[n+](C)c4ccccc34)c2cc1C | u | 25µM | n | 1.3µM | u | 4.5µM | x | 15
Cc1nc(-c2cccs2)c(CCC(=O)N2CCN(c3ccccc3)CC2)s1 | x | x | x | x | n | x | x | x
O=C(N/N=C/c1cccnc1)c1ccccc1OCc1ccc(Cl)cc1 | x | x | x | n | x | x | x | x
C/C(=N\NC(=O)Cc1csc(N2CCOCC2)n1)c1ccccc1 | n | n | n | n | n | n | x | x
Cc1ccc(CNC(=O)c2nnn(CC(=O)Nc3cc(C)cc(C)c3)c2N)cc1 | u | u | n | u | n | 40µM | x | 34
COc1cc([N+](=O)[O-])ccc1NC(=O)COC(=O)c1ccc(NC(N)=O)cc1 | u | n | n | u | n | n | x | 42
CCc1ccc(-c2noc(CSc3nc4ccccc4c(=O)n3CCCO)n2)cc1 | x | x | x | x | n | x | x | x
NNc1nc2c(Cl)c(Cl)ccc2s1 | u | u | u | u | u | 14µM | u | 67
Cc1ccc(O)c(N=Nc2ccccc2)n1 | n | n | -78 | n | u | n | 15µM | x
O=C(O)Cc1cccc(=O)c(O)c1C(=O)O | 4µM | u | n | x | x | 22µM | 5.2µM | x
Nc1c(/C=C2/C=CC(=O)C(O)=C2)c(=O)nc2sc(CC(=O)N3CCCCC3)nn12 | n | u | n | u | u | u | 1.6µM | x
FC(F)(F)c1ccc(Cl)c(Nc2nnc(-c3ccncc3)s2)c1 | x | x | n | x | u | x | x | x
CCOc1cc(/C=C2/NC(=S)NC2=O)ccc1OCc1ccc([N+](=O)[O-])cc1 | u | n | n | u | n | u | x | u
Cc1cccc(/C=C\c2nc3ccccc3c(=O)[nH]2)c1 | n | n | n | n | n | n | x | x
CCOc1ccc2nc(NC(=O)c3ccoc3C)sc2c1 | n | n | u | n | n | u | 6.5µM | x
Cc1ccc(Cl)c(OCn2ccc(C(=O)N3CCN(Cc4ccccc4F)CC3)n2)c1 | x | x | x | x | n | x | x | x
COc1ccc(Br)cc1CNC(=O)CN1C(=O)c2cccnc2Oc2ccc(C)cc21 | u | n | x | n | u | u | x | u
Cc1ccsc1/C=C1\CCc2ccccc2C1=O | n | n | u | n | n | n | 15µM | x
c1ccc2nc(-c3nc4ccccc4o3)ccc2c1 | n | n | x | n | n | n | 18µM | x
COc1ccc(C(=O)N/N=C/c2sc(=O)n(Cc3cccc(C(=O)O)c3)c2Cl)cc1 | u | n | n | n | n | n | x | x
Cc1nc(-c2ccc(C(=O)N3CCCC3)cc2)cs1 | n | n | u | n | n | n | 18µM | x
